# Test results as given in PubChem BioAssay (NCATS).
# Inconclusive results are not listed. Where a call stands in place of a potency, no number is given. Activity calls are given as the source filed them. Unless noted, calls come from the whole dose curve; as a rule, active = well fitted curve in the direction sought with a large enough effect; inconclusive = small, poorly fitted or top-dose-only effect, or another doubt; inactive = no such curve, though single readings can be large; an effect the other way counts as inactive or inconclusive.
# Tests used:
# [1] = HPAF-II 24hr Apoptosis Induction qHTS against the NCATS CANVASS Library (AID 1347356)
# In short: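 Caspase-Glo 3/7 luminescence, read after 15 min room-temperature development, measures apoptosis in HPAF-II cells treated 24 h at 37 degrees C with an 11-point concentration series; 500 cells/well; doxorubicin control.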
# [2] = HEK293 18hr Apoptosis Induction qHTS against the NCATS CANVASS Library (AID 1347357)
# In short: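 Cells seeded at 500/well in DMEM + 10% FBS. Compounds pinned, 11 concentrations. 18 h, 37 degrees C/5% CO2. Caspase-Glo 3/7 added, 15 min RT dark, luminescence read.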
# [3] = HPAF-II 12hr Apoptosis Induction qHTS against the NCATS CANVASS Library (AID 1347358)
# In short: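 Caspase-3/7 activation by DEVD-substrate luminescence (Caspase-Glo 3/7, 15 min, room temperature) after a 12-hour compound exposure in 11 concentrations, of HPAF-II pancreatic cells seeded at 500/well in DMEM with 10% FBS.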
# [4] = HEK293 24hr Apoptosis Induction qHTS against the NCATS CANVASS Library (AID 1347359)
# In short: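 HEK293 cells, 500 per well, exposed to an 11-point compound series for 24 hours at 37 degrees C. Caspase 3/7 activity read by Caspase-Glo luminescence (DEVD substrate) after 15 min at room temperature.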
# [5] = HPAF-II 18hr Apoptosis Induction qHTS against the NCATS CANVASS Library (AID 1347360)
# In short: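 Seed HPAF-II cells at 500/well in DMEM + 10% FBS, pin-transfer compounds, incubate 18 hours at 37 degrees C/5% CO2, add Caspase-Glo 3/7 reagent, wait 15 min, read luminescence.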
# [6] = qHTS for ATAD5 Agonist screened against the NCATS CANVASS Library (AID 1347367);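 note: luciferase reporter driven by ATAD5 which rises upon DNA damage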
# In short: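 HEK293T-ATAD5 luc reporter; 2000 cells/well; 5hr settle; cpd 11-pt qHTS; 16hr 37C 5% CO2 dark; viability by CellTiter-Fluor (AFC fluorescence); then luciferase luminescence, 30min RT.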
# [7] = MCF7 Cancer Cell Toxicity qHTS against the NCATS CANVASS Library (AID 1347369)
# In short: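 Cells seeded at 500/well, then compound pinned. Plates incubated 72 hr at 37C, 5% CO2. CellTiterGlo added; luminescence read.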
# [8] = target: Nuclear receptor subfamily 1 group I member 3 (Homo sapiens) (UniProt Q14994); assay: qHTS for Constitutive Androstane Receptor (CAR) Agonist screened against the NCATS CANVASS Library (AID 1347373);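 note: every well also contained 1.5 µM PK11195 alongside the test compound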; note: potency is the fitted concentration of half-maximal effect
# Nuclear receptor subfamily 1 group I member 3 (Homo sapiens), sequence (Q14994 whole entry, looked up): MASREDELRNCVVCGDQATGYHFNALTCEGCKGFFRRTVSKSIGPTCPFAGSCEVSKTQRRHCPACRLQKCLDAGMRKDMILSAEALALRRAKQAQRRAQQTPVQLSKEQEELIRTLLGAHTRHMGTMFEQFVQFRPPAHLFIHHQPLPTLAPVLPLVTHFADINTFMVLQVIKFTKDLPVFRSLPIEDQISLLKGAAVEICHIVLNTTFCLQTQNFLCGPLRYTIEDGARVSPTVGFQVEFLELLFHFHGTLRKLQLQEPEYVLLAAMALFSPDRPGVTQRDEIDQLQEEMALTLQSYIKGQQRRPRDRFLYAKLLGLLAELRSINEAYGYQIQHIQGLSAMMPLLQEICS
# In short: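 Agonist mode with 1.5uM PK11195 present: compounds for 24hr on HepG2-hCAR-CYP2B6 cells. CellTiter-Fluor fluorescence (ex 405, em 540 nm) gives viability; ONE-Glo luminescence reports CAR activation.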
# [9] = qHTS for Hypoxia signaling pathway (HIF-1) agonists against the NCATS CANVASS Library (AID 1347375)
# In short: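 Beta-lactamase reporter under HRE control in ME-180 cells; compounds (11-point qHTS series) added after 5 hrs plating, then 17 hrs at 37C. FRET substrate read after 2 hr; same-well CellTiter-Glo luminescence gave viability and normalization.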
# [10] = DH5-alpha competent E. coli microbial cell viability qHTS against the NCATS CANVASS Library (AID 1347377); details: outcome: dose series up to 46.1 µM unless noted
# In short: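 Bacterial viability as ATP-dependent luminescence (BacTiter-Glo), read after overnight 37 °C exposure of DH5-alpha competent E. coli to compounds in 11-point titration.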
# [11] = qHTS for H2AX Agonists against the NCATS CANVASS Library (AID 1347378);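 note: phospho-H2AX S139 level in CHO-K1 lysates by TR-FRET emission ratio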
# In short: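 CHO-K1, 1000 cells/well, o/n 37C; cpd several conc, 3 hr 37C, 0.76% DMSO; lyse 30 min RT; cryptate anti-pH2AX(S139) + d2 anti-H2AX, 24 hr RT; HTRF 665/620.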
# [12] = qHTS for activators of dead-cell proteases activity screened against the NCATS CANVASS Library (AID 1347392);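 note: luminescence from protease leaking out of membrane-damaged cells cleaving impermeant substrate; rising signal means more cytotoxicity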
# In short: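 HepG2, 2000 cells/well, 18 h attach; cpd 11-pt, 5 h 37C 5% CO2; CytoTox-Glo (AAF-aminoluciferin) 15 min RT; luminescence read.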
# [13] = qHTS for Inflammasome Signaling Inhibitors: IL-1-beta AlphaLISA screen against the NCATS CANVASS Library (AID 1347379);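 note: human THP-1 cells primed with LPS then triggered with ATP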;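 for activity change, negative = inhibition: secreted IL-1B measured as AlphaLISA emission at 615 nm; lower signal means less IL-1B release which is the wanted effect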;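 for potency: secreted IL-1B measured as AlphaLISA emission at 615 nm; potency is the fitted concentration of half-maximal effect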
# In short: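 Secreted IL-1B from human THP-1 cells quantified by AlphaLISA 16 hr after compound addition (final up to 57.5 uM). A 1 hr compound pretreatment preceded inflammasome activation with 250 ng/mL LPS plus 1.25 mM ATP (final).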
# [14] = qHTS to identify inhibitors of the type 1 interferon - major histocompatibility complex class I in skeletal muscle: primary screen against the NCATS Mechanism Interrogation Plate v5.0 (MIPE) Libary (AID 1347411); note: potency is the fitted concentration of half-maximal effect; nearly all actives have a fitted effect of over 65% in size
# In short: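 Luminescence from CRISPR HiBit-tagged endogenous HLA-B in human myoblasts reported MHC class I level after 24 h of IFN-beta (4 ng/ml) plus compound. Compounds ran as 11-point 1:3 series, top 46 uM final.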
# [15] = Primary qHTS for inhibitors of nuclear receptor binding SET domain protein 2 (NSD2) in an isogenic RCH-ACV NSD2 p.E1099K mutant (9B) (AID 1645876); note: potency is the fitted concentration of half-maximal effect; nearly all actives have a fitted effect of over 70% in size
# [16] = Primary qHTS for inhibitors of nuclear receptor binding SET domain protein 2 (NSD2) in an RCH-ACV wild type WT cells (2C) (AID 1645877); note: potency is the fitted concentration of half-maximal effect; nearly all actives have a fitted effect of over 70% in size
# [17] = target: Glutathione peroxidase 1 (Homo sapiens) (UniProt P07203); assay: Primary qHTS Assay for Inhibitors of Recombinant Selenoprotein Glutathione Peroxidase 1 (GPX1) (AID 1845191); note: nearly all actives have a fitted effect of over 65% in size
# Glutathione peroxidase 1 (Homo sapiens), sequence (P07203 whole entry, looked up): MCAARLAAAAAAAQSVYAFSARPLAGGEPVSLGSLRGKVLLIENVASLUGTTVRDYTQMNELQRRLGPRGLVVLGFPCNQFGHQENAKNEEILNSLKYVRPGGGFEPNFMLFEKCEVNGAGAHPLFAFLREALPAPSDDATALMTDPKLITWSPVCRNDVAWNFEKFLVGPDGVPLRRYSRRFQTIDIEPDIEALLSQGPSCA
# In short: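 GR-coupled readout: NADPH consumption tracked by fluorescence, ex 340/em 450 nm, at t=0 and after 15 min at RT. Final mix 10 nM GPX1, 1 mM GSH, 0.5 mM CHP, 0.5 mM NADPH, 100 nM GR, 0.01% BSA, following 30 min enzyme–compound preincubation.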
# [18] = target: Phospholipid hydroperoxide glutathione peroxidase GPX4 (Homo sapiens) (UniProt P36969); assay: Primary qHTS Assay for Inhibitors of Recombinant Selenoprotein Glutathione Peroxidase 4 (GPX4) (AID 1845192); details: outcome: dose series up to 50 µM unless noted; note: nearly all actives have a fitted effect of over 65% in size
# Phospholipid hydroperoxide glutathione peroxidase GPX4 (Homo sapiens), sequence (P36969 whole entry, looked up): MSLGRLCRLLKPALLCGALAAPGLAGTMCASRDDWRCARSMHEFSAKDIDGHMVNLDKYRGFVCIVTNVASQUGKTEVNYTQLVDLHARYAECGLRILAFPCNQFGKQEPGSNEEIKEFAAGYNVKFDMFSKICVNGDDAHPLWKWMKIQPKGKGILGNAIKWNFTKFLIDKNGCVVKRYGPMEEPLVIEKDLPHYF
# In short: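 Steps: GPX4 plus compound, 30 min RT; add GR/GSH/NADPH master mix; start with cumene hydroperoxide; read 340/450 nm fluorescence at 0 and 15 min. Finals were 200 nM GPX4, 1 mM GSH, 0.5 mM CHP, 0.5 mM NADPH, 100 nM GR.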
# [19] = qHTS drug screen for cell cycle checkpoint inhibitors in PARPi-resistant BRCA-mutant ovarian cancer cell lines. (AID 1963452; calls by dose curve; note: potency is the fitted concentration of half-maximal effect); details: PEO1/OlaR viability, CellTiter-Glo luminescence, 96 h; for Z-AUC: stronger effect = lower value
# In short: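 PEO1, PEO4 and PEO1/OlaR ovarian cancer cells, 600 per well, exposed 96 h at 37C to a dilution series. Viability read by CellTiter-Glo luminescence, normalized to DMSO and empty wells; activity summarized as Z-AUC.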
# [20] = qHTS assay to identify inhibitors of the type 1 interferon - major histocompatibility complex class I in skeletal muscle: Counter screen cell viability and HiBit confirmation (AID 1347412); details: iHSKM muscle cells + IFN-b, HiBiT or CellTiter-Glo, 24 h; for activity change, negative = inhibition: at 45.9 µM (top of the series); note: potency is the fitted concentration of half-maximal effect; for all read-outs here: nearly all actives have a fitted effect of over 60% in size
# In short: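 Luminescence read-out: Nano-Glo HiBiT lytic signal from C-terminally HiBiT-tagged HLA-B in CRISPR-edited human myoblasts, plus CellTiter Glo ATP as viability counter screen. IFN-beta 4.0 ng/ml; 24 hrs treatment at 37 C, 5% CO2.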
# [21] = measured here: PEO1 parental Z-AUC
structure (smiles),measurement,setting,value
COc1cc2oc3ccccc3c(=O)c2cc1OC,outcome,[1],inactive
same,Potency,[2],inactive
same,Potency,[3],inactive
same,Potency,[4],inactive
same,Potency,[5],inactive
same,Potency,[6],inactive
same,Potency,[7],inactive
same,Potency,[8],38200 nM (active)
same,outcome,[9],inactive
same,outcome,[10],inactive
same,Potency,[11],inactive
same,Potency,[12],inactive
C/C=C/c1cc2c(c(=O)o1)C(=O)[C@@H](O)[C@H](C)O2,outcome,[1],inactive
same,Potency,[3],inactive
same,Potency,[4],inactive
same,Potency,[5],inactive
same,Potency,[6],inactive
same,Potency,[7],inactive
same,Potency,[8],inactive
same,outcome,[9],inactive
same,outcome,[10],inactive
same,Potency,[13],21700 nM (active)
same,Potency,[12],inactive
CC[C@@H](c1cc(OC)c(OC)cc1OC)[C@H](C)[C@@H](/C(C)=C/c1cc(OC)c(OC)cc1OC)c1cc(OC)c(OC)cc1OC,outcome,[1],inactive
same,Potency,[2],inactive
same,Potency,[3],inactive
same,Potency,[4],inactive
same,Potency,[5],inactive
same,Potency,[6],inactive
same,Potency,[7],inactive
same,Potency,[8],inactive
same,outcome,[9],inactive
same,outcome,[10],inactive
same,Potency,[11],inactive
same,Potency,[13],inactive
same,Potency,[12],inactive
CC[C@H]1[C@@H](C)[C@@H](c2cc(OC)c(OC)cc2OC)[C@H](C)[C@@H](c2cc(OC)c(OC)cc2OC)[C@@]12C=C(OC)C(=O)C=C2OC,outcome,[1],inactive
same,Potency,[2],inactive
same,Potency,[4],inactive
same,Potency,[6],inactive
same,Potency,[7],inactive
same,Potency,[8],inactive
same,outcome,[9],inactive
same,outcome,[10],inactive
same,Potency,[12],inactive
COc1cc2c3c(n(CCCNCCO)c(=O)c2cc1OC)-c1cc2c(cc1C3=O)OCO2,Potency,[14],5870 nM (active)
same,Potency,[15],26.3 nM (active)
same,Potency,[16],29.5 nM (active)
same,Potency,[17],inactive
same,Potency,[18],inactive
same,Potency,[19],7.8 nM (active)
same,Z-AUC,[19]; [21],-2.45
same,Z-AUC,[19]; measured here: PEO4 Z-AUC,-1.56
same,"activity change, negative = inhibition",[20]; HiBiT,-14.1% (inactive)
same,"activity change, negative = inhibition",[20]; Viability,-9.73% (inactive)
CC(=O)NCC(=O)N1[C@@H]2CC[C@H]1c1ccc(Nc3ncc(C(F)(F)F)c(NC4CCC4)n3)cc12,Potency,[14],4660 nM (active)
same,Potency,[15],590 nM (active)
same,Potency,[16],166 nM (active)
same,Potency,[17],inactive
same,Potency,[18],inactive
same,Z-AUC,[19],-0.104 (inactive)
same,Z-AUC,[19]; [21],-0.113
same,Z-AUC,[19]; measured here: PEO4 Z-AUC,-0.17
same,Potency,[20]; HiBiT,3130 nM (active)
same,"activity change, negative = inhibition",[20]; Viability,-29.6% (inactive)
C/C(=C\[C@@H](C)CC/C=C/CC/C=C/C(=O)O)[C@H](O)[C@H](C)C(=O)CCCC1CC(=O)NC(=O)C1,outcome,[1],inactive
same,Potency,[2],inactive
same,Potency,[3],inactive
same,Potency,[4],inactive
same,Potency,[5],inactive
same,Potency,[6],inactive
same,Potency,[7],inactive
same,Potency,[8],inactive
same,outcome,[9],inactive
same,outcome,[10],inactive
same,Potency,[11],inactive
same,Potency,[13],inactive
same,Potency,[12],inactive
